In PubChem BioAssay AID1159607 (Small Molecule Screening Facility, UW Madison, 2016):
The whole screen tested about 70,000 compounds, of which about 400 (0.57%) were called active. No stated cut-off is given here; in the data, active means FP signal below about 40; inactive means the rest. The entries come from a sample that favours actives as a whole.

tested on: RMI core complex (RMI1/RMI2) binding to FANCM MM2 peptide, human; assay: disruptors of RMI1/RMI2 association with MM2 peptide – biochemical, fluorescence polarization, human, primary screen (AID 1159607); details: RMI core complex with F-MM2 peptide, at 33 µM, stronger effect = lower value

Structure (SMILES)	FP signal (polarization)
O=C(Nc1ccccc1-c1nc2ccccc2s1)c1ccc(Cl)s1	60 (inactive)
CN(C)c1ccc(C=NS(=O)(=O)c2cccs2)cc1	57 (inactive)
CC1=NN(CCN2CCCCC2)c2nc3c(c(=O)n(CCN4CCCCC4)c(=O)n3C)n2C1C (configuration not stated)	65 (inactive)
CCOc1ccccc1C(=O)NCC(=O)N1CCOC(c2ccccc2)C1 (configuration not stated)	73 (inactive)
COCCN1C(=O)C2N=NN(c3ccccc3)C2C1=O (configuration not stated)	66 (inactive)
Cc1cc(-c2nnc(NC(=O)CCCS(=O)(=O)c3ccc(F)cc3)o2)nn1C	61 (inactive)
O=C(c1ccc(=O)n(Cc2cccc(F)c2)n1)N1CCN(Cc2ccccc2)CC1	59 (inactive)
COC(CC(=O)O)c1nc2ccccc2s1 (configuration not stated)	59 (inactive)
COc1cccc2cc(C(=O)Nc3ccc4nc(N5CCN(C)CC5)sc4c3)oc12	64 (inactive)
COc1ccc(-c2nnc(NC(=O)/C=C/c3ccccc3Cl)o2)c(OC)c1	35 (active)
COc1ccc(S(=O)(=O)Nc2ccccc2C(=O)O)cc1C	62 (inactive)
CS(=O)(=O)c1ccc(Nc2nc(C(=O)NC3CC3)cs2)cc1	62 (inactive)
COc1ccc(Cl)cc1C(=O)Nc1nnc(-c2cccc([N+](=O)[O-])c2)s1	74 (inactive)
COC(=O)c1c(NC(=O)CCS(=O)(=O)c2ccc(Cl)cc2)sc2c1CCC(C)C2 (configuration not stated)	96 (inactive)
Cc1ccc(S(=O)(=O)/C(C#N)=C/N2CCN(c3cccc(Cl)c3)CC2)cc1C	71 (inactive)
COC(=O)c1cccn1-c1ccc(F)cc1	56 (inactive)
CCc1nnc(NC(=O)CSc2ccc3nc(-c4ccccc4)cn3n2)s1	55 (inactive)
Cc1c(/C=N\Nc2ccc([N+](=O)[O-])cc2)sc2ccccc12	64 (inactive)
O=C1NC(=O)c2cc(S(=O)(=O)N(CCO)CCO)cc3cccc1c23	56 (inactive)
CCCCOc1ccccc1-c1cc2c(SCC(=O)Nc3ccc(NC(C)=O)cc3)nccn2n1	70 (inactive)
CCCc1cc(=O)[nH]c2nnc(SCC(=O)Nc3nc4ccc(C)cc4s3)n12	47 (inactive)
CSc1cccc(NC(=O)C(=O)NCCc2ccccc2)c1	65 (inactive)
Cc1cccnc1N=Cc1cc(Cl)cc(Cl)c1O	29 (active)
COc1ccc(C)c2sc(N(Cc3cccnc3)C(=O)/C=C/c3ccccc3)nc12	55 (inactive)
CN(C)c1ccc(CCCNC(=O)COc2ccc(Cl)cc2)cc1	69 (inactive)
COc1cccc(-n2c(=S)sc3c(=O)[nH]c(SCC(=O)Nc4ccc(C)c(F)c4)nc32)c1	48 (inactive)
O=C(Nc1ccc(OC(F)(F)F)cc1)c1cnc2sccn2c1=O	64 (inactive)
